Screens: PubChem BioAssay, National Center for Advancing Translational Sciences (NCATS)
Compounds with a hit are over-represented: about 2.9% of the library has one in this group of screens.
D3 antag: qHTS of D3 Dopamine Receptor Antagonist: qHTS; D(3) dopamine receptor (Homo sapiens), P35462; 360,000 compounds, 2.5% hits; D3R cells, DiscoveRx beta-arrestin luminescence, antagonist mode; hits give low values; AID 652054, 2013; max response, negative = inhibition, %; in the data active = max response below about -50%; inconclusive = no clear call, values can overlap the other calls; note: % is set by controls: 0 for no effect and ±100 for the full control effect
Target sequence (P35462 whole entry, looked up): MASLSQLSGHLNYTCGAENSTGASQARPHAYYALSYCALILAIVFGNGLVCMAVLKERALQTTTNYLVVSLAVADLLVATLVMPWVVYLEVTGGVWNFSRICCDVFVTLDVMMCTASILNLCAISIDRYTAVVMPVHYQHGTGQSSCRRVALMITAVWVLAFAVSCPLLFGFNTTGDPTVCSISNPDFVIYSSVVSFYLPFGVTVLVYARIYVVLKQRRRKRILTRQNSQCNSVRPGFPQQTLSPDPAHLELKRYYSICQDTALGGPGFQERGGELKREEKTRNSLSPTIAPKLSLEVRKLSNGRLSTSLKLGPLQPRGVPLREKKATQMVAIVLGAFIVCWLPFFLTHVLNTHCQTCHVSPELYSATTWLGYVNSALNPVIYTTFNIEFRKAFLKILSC
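Cells expressing the human receptor were seeded at 1500 cells/well, incubated overnight at 37 degrees C in 5% CO2, then exposed to library compounds with dopamine controls for 90 minutes at 37 degrees C before luminescent detection.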
DRD3 agonist: qHTS of D3 Dopamine Receptor Agonist: qHTS. D(3) dopamine receptor (Homo sapiens), P35462. D3R DiscoveRx beta-arrestin cells, luminescence, 90 min. max activation, %. 410,000 compounds, 0.58% hits. AID 652048, 2013; in the data active = max activation above about 30%; note: 0% is about no effect
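Agonist-mode cell screen: cells plated at 1500/well and incubated overnight at 37 °C, then exposed to library compounds for 90 min at 37 °C. Detection reagent was added for 30–60 min at room temperature, and luminescence was read.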
Mm-Cpn inhibitor: Inhibitors of TCP-1 ring complex (TRiC) of Methanococcus maripaludis (MmCpn): qHTS; 330,000 compounds, 0.031% hits; Chaperonin Mm-Cpn (Methanococcus maripaludis); purified Mm-Cpn ATPase, ADP Transcreener TR-FRET; Potency, µM (doses to about 76.9 µM), for inactives: at the top dose activity, negative = inhibition, usual class: inhibitors; active = well fitted inhibition curve with a large enough effect; inconclusive = small, poorly fitted or top-dose-only effect; note: potency is the fitted concentration of half-maximal effect; % is set by controls: 0 for no effect and ±100 for the full control effect; nearly all actives have a fitted effect of over 80% in size
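ATP (10 uM final) was added to archaeal chaperonin (25 nM final) after 10 min exposure to test compound at 37°C; after 30 min further incubation, ADP was detected by competitive TR-FRET.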
Rango release inh: qHTS Assay for Inhibitors of RanGTP induced Rango (Ran-regulated importin-beta cargo) - Importin beta complex dissociation. Potency, µM (series often up to 46.1 µM), for the others: at the top dose activity change, negative = inhibition. 340,000 compounds, 0.071% hits. Biochemical FRET Rango-importin beta, RanGTP-induced dissociation. Snurportin-1 (Homo sapiens) + GTP-binding nuclear protein Ran (Homo sapiens) + Importin …; note: potency is the fitted concentration of half-maximal effect; % of control where 0% means no effect; nearly all actives have a fitted effect of over 45% in size
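Two FRET readings bracket the reaction: one 5 min after compound meets Rango–importin beta, another 45 min after RanGTP-RCC1 (0.6 uM Ran, 0.2 uM RCC1, 2 mM GTP) is added. Only the second defines inhibition.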
Rango-impB inh: qHTS Assay for Inhibitors of Rango (Ran-regulated importin-beta cargo) - Importin beta complex formation; Importin subunit beta-1 (Homo sapiens), Q14974; Rango CFP/YFP FRET sensor + importin beta, 45 min; Potency, µM (top dose mostly 92.2 µM), inactives show at the highest dose inhibition of complex formation; 340,000 compounds, 0.031% hits; AID 540263, 2011;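 note: potency is the fitted concentration of half-maximal effect; 0% = DMSO wells and 100% = buffer wells lacking importin beta; nearly all actives have a fitted effect of over 15% in size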
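FRET biosensor Rango (snurportin 1 IBB between N-terminal EYFP and C-terminal Cerulean), 50 nM in PBS/1 mM DTT/0.02% Tween-20/0.1% BSA, preincubated 5 min RT with compound; 0.125 microM importin beta added, 45 min RT, CFP/YFP FRET ratio read.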
TSG101-PTAP inh: qHTS Assay for Iinhibitors of HIV-1 Budding by Blocking the Interaction of PTAP/TSG101; Tumor susceptibility gene 101 protein (Homo sapiens), Q99816; Fluorescence polarization, FITC-PTAP peptide / Tsg101 binding; Potency, µM (series often up to 115 µM), for inactives: top-dose activity change, negative = inhibition, actives largely listed as inhibitors; 340,000 tested, under 10 active; AID 493005, 2010; active = well fitted inhibition curve with a large enough effect in the main read-out, with a control signal flat, not every such curve was filed as active; inconclusive = small, poorly fitted or top-dose-only effect, or effect the other way, or a change in a side signal; inactive = no such curve, though single readings can be large or run the other way; note: potency is the fitted concentration of half-maximal effect; % of control where 0% means no effect
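Fluorescence anisotropy tracks displacement of a FITC-tagged PTAP peptide (50 nM) from the Tsg101 binding domain (10 uM), following a 20 min room-temperature incubation at pH 7.5.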
* hit, by the source's call; u = inconclusive; x = no result given; ! = not confirmed by another sample. Unless noted, calls come from the whole dose curve.

SMILES | D3 antag | DRD3 agonist | Mm-Cpn inhibitor | Rango release inh | Rango-impB inh | TSG101-PTAP inh
O=C(CCN1CCN(c2ccccc2)CC1)N/N=C/c1ccccc1OC(F)F | -69.6* | -20.6 | 2.4% | 8.2% | -4.0% | -1.2%
c1ccc(CN2CCC(CNc3ncnc4ccccc34)C2)cc1 (stereo unspecified) | -63.6* | -16.3 | x | -4.6% | 0.2% | -6.9%
OC(COCc1ccc(Cl)cc1)CN1CCN(CC(O)COCc2ccc(Cl)cc2)CC1 (stereo unspecified) | 19.8 | -4.6 | 1.9% | -7.5% | 0.7% | -3.4%
COc1cc(O)c(C(CCN2CCCC(C)C2)c2ccc3c(c2)OCO3)c(OC)c1 (stereo unspecified) | -67.8* | -48.7 | -0.5% | 8.1% | -1.0% | -0.7%
O=C(CN1C(=O)COc2ccccc21)NCCc1ccc(Cl)cc1 | x | -2.6 | x | x | x | x
CCCCCn1c(=N)n(CC(O)COc2cccc(C)c2)c2ccccc21 (stereo unspecified) | x | 1.1 | x | x | x | x
COc1ccc(C(NC(=O)C2CCN(CCOc3ccc(Cl)cc3)CC2)c2cccs2)cc1 (stereo unspecified) | -80.6* | -17.5 | x | x | x | x
N=c1c[n+](N2CCOCC2)[n-]o1 | -106.9* | -10.7 | 0.2% | 5.7% | -4.3% | -8.0%
Cc1ccsc1CN(C(=O)c1ccc(OCC(C)C)cc1)C1CCS(=O)(=O)C1 (stereo unspecified) | x | 2.4 | x | x | x | x
CCN(CC)CCOc1ccc(/C(=C(/Cl)c2ccccc2)c2ccccc2)cc1 | -65.9*! | x | u | -7.9% | 2.7% | -0.4%
COC(=O)c1cccc(C(=O)Nc2ccc(F)cc2)n1 | -62.1* | -1.5 | 1.3% | -14.9% | 1.5% | 5.5%
O=C1C(=O)N(CCS(=O)(=O)c2ccccc2)c2ccc(Cl)cc21 | -75.0* | -22.6 | 0.3% | 5.3% | -0.9% | -3.7%
O=S(=O)(Nc1ccccc1)c1ccc(Oc2ncc(C(F)(F)F)cc2Cl)cc1 | -62.5* | -0.6 | -0.4% | -3.0% | -3.4% | u
CC(C)(C)OC(=O)N1CCC(c2c(C(=O)Nc3ccc4c(c3)OCCO4)cnn2-c2ccc(Cl)cc2)CC1 | x | -4.6 | x | x | x | x
CCOc1ccc(/C=C/C(=O)N(CC)CC(=O)Nc2ccc3c(c2)OCCO3)cc1OC | 1.3 | -6.7 | -0.3% | -6.6% | -2.5% | -4.3%
CCOC(=O)C1CCN(C(=O)COC(=O)c2oc3ccccc3c2C)CC1 | 0.0 | -10.0 | -4.4% | 20.8% | -0.7% | -0.1%
Cc1cccc(C)c1OCC(=O)N1CCC(c2nc3ccccc3o2)CC1 | x | 13.4 | x | x | x | x
Cc1ccc(-c2nn(C)c(=O)c3ccccc23)cc1CO | -50.3* | -2.4 | 0.3% | 5.5% | 1.5% | -5.1%
CCOc1ccc(NC(=O)c2nn(C)c3c2CS(=O)(=O)c2ccccc2-3)cc1 | x | 2.5 | x | x | x | x
COC(=O)c1c(-c2ccc(Cl)cc2)noc1N1CCN(c2cccc(C(F)(F)F)c2)CC1 | x | 95.3* | x | x | x | x
Cc1ccc(Cl)cc1NC1=C/C(=N\S(=O)(=O)c2cccs2)c2ccccc2C1=O | -108.4* | -35.9 | -5.9% | -0.7% | 0.6% | -1.3%
COCCCNC(=O)Cn1cnc2sc(C)c(S(=O)(=O)N3CC(C)CC(C)C3)c2c1=O (stereo unspecified) | -2.8 | 5.6 | 1.3% | 0.7% | 2.0% | 0.3%
CC1(C)CC(=O)C(C=Nc2cccnc2)=C(O)C1 | -12.9 | 6.3 | 1.7% | 7.6% | 1.3% | 1.0%
COc1cccc(C2C(C(=O)Nc3ccccc3)=C(C)Nc3nnnn32)c1OC (stereo unspecified) | x | 1.5 | x | x | x | x
